Data on 61 molecules can be found in PubChem BioAssay AID782 (Emory University Molecular Libraries Screening Center, 2007).

Broadly, the inhibition is the drop in the measured response relative to a control, in per cent.

Structures are written as SMILES. The whole screen tested about 220,000 compounds, of which about 800 (0.36%) were called active. The sample as a whole holds a higher share of actives than the screen did. Unmarked numbers belong to inactive results.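 How the source made its calls: active means inhibition above about 30% (limit read from the data); inactive means the rest.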

This test deals with Eukaryotic translation initiation factor 4E (Mus musculus) + Eukaryotic translation initiation factor 4 gamma 1 (Homo sapiens) (UniProt P63073+Q04637). In words: blockers of eIF4G binding by eIF4E – biochemical, uHTS, TR-FRET, eIF4GI fragment, primary screen (AID 782).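 Further: 0% = full FRET control wells and 100% = background wells lacking eIF4GI fragment.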 Particulars: TR-FRET eIF4E-eIF4GI(517-606) binding, 2 h; at 21.7 µM; stronger effect = higher value. For orientation: TR-FRET usually uses a lanthanide donor and a delayed reading to cut background.
Chain of Eukaryotic translation initiation factor 4E (Mus musculus) + Eukaryotic translation initiation factor 4 gamma 1 (Homo sapiens) (P63073 whole entry, looked up, the tested form may be a part): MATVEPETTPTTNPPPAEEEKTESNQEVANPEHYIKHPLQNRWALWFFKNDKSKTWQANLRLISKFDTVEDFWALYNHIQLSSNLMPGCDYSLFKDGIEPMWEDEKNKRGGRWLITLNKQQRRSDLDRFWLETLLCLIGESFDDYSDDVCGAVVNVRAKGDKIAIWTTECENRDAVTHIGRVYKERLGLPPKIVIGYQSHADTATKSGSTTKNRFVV
Chain of Eukaryotic translation initiation factor 4E (Mus musculus) + Eukaryotic translation initiation factor 4 gamma 1 (Homo sapiens) (Q04637 whole entry, looked up, the tested form may be a part): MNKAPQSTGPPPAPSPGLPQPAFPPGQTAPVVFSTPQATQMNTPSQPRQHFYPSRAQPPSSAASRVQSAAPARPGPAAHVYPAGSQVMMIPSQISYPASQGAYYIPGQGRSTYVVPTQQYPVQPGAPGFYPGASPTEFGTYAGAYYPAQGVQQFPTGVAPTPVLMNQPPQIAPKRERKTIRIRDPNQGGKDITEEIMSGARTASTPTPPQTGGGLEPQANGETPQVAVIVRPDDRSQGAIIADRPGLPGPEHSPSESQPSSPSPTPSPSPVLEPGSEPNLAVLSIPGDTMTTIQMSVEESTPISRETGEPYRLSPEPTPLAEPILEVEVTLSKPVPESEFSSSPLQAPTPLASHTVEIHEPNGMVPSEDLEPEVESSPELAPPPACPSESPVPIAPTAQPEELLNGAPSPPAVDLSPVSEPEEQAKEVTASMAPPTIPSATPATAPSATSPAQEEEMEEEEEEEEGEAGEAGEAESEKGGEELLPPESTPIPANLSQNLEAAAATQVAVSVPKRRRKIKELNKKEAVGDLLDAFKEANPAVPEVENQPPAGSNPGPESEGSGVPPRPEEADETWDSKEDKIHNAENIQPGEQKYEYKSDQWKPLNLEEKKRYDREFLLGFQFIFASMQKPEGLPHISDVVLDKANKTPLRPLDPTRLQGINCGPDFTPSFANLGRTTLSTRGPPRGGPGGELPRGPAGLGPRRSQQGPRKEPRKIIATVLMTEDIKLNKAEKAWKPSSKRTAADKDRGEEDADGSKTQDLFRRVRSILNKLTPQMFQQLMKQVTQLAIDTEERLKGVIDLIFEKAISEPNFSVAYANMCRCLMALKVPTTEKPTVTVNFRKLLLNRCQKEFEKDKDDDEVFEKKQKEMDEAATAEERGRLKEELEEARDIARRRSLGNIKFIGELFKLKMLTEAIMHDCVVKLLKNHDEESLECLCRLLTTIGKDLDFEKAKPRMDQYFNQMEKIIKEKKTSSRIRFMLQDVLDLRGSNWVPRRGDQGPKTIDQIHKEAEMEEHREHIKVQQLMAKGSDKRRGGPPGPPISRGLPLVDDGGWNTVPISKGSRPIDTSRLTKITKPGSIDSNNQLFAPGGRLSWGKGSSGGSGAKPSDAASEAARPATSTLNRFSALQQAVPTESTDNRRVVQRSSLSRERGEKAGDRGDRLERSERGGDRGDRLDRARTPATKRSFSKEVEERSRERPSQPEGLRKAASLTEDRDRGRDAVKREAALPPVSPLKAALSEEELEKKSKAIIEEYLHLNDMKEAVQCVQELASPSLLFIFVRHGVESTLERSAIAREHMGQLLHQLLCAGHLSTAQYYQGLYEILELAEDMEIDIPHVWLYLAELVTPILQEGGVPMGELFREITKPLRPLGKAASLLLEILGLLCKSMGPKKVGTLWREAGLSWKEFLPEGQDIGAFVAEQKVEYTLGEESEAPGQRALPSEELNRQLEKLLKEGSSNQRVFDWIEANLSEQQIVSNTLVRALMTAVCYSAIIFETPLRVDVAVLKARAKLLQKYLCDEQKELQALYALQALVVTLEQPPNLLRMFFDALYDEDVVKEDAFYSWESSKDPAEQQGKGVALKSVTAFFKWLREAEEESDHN
On to `Cc1ccc(-n2ccc(=O)c(C(=O)O)n2)cc1`, for which the inhibition was 1.06%. Turning to `CCn1c(=O)c([N+](=O)[O-])c(NCc2ccc3c(c2)OCO3)c2ccccc21`, the inhibition was -2.34%. To `O=C(Cn1cnc2c(cnn2-c2ccccc2)c1=O)NCc1ccccc1` belongs -7.03%; to `CCOC(=O)CNC(=O)/C(=C\c1ccc(F)cc1)NC(=O)c1ccccc1`, 0.01%. To `Cc1ccc(NC(=O)Nc2cc(-c3ccccc3)nn2C)cc1Cl` belongs 1.28%; to `CC(C)(C)NC(=O)NC(=O)COC(=O)Cc1c(F)cccc1Cl`, 0.46%; to `O=S(=O)(Cc1noc(-c2ccc(OC(F)(F)F)cc2)n1)c1ccc(F)cc1`, -0.8%. To `COc1cc2c(cc1OC)CC1(CCCCC1)N=C2` belongs -2.07%; to `C=CCn1c(SCC(=O)NCc2ccccc2)nnc1-c1cc(Br)ccc1O`, 4.21%; to `COC(=O)[C@@H]1C[C@@]2(O)[C@@H](O)[C@@H](O)[C@@H](O)C[C@H]2N1Cc1ccc(C)s1`, 96% (active). Take `Cc1ccnc(NC(=O)C(C)N2C(=O)c3ccccc3C2=O)c1` (stereo unspecified): the inhibition is 1.43%.

Turning to `S=c1[nH]nc(-c2ccco2)n1/N=C/c1ccccc1`, the inhibition was -0.4%. Then `COc1ccc(-c2nn(-c3ccccc3)cc2/C=C\C(=O)N2CCOCC2)cc1[N+](=O)[O-]`, with 1.3%; and `CN(C(=O)COC(=O)c1cc(-c2ccco2)nc2ccccc12)C1CCS(=O)(=O)C1` (stereo unspecified), with 42.4% (active); and `O=S(=O)(NCCOc1cccc2cccnc12)c1ccc(F)cc1`, with -10.8%. To `COc1ccc(NC(=O)Nc2ccc3nc(C)c(C)nc3c2)cc1` belongs 3.88%; to `CCCCn1c(O)c(N=NC(=O)Cn2c(C(F)(F)F)nc3ccccc32)c2ccccc21`, 16%; to `COc1ccc(Cc2nnc(NC(=O)Cc3cccs3)s2)cc1`, 30.8% (active). To `CCCn1c(SCC(=O)Nc2cccc(C(=O)OCC)c2)nnc1-c1ccoc1C` belongs -5.54%.

With `S=C(NCCc1ccccc1)N1CCn2cccc2C1c1ccncc1` (stereo unspecified), the inhibition is -2.42%.

Take `O=[N+]([O-])c1cc(Cl)cc(/C=N/NC(=S)Nc2cc(S(=O)(=O)N3CCOCC3)ccc2Cl)c1O`: the inhibition was 37.9% (active).

In the case of `C=CCn1c(N)cc(=O)nc1SCC(=O)Nc1cccc2ccccc12`, the inhibition is 30.1% (active). Turning to `Cn1c(CNC(=O)c2ccccc2F)nnc1SCc1ccc(F)cc1`, the inhibition was 15.6%. On to `N/C(=N\S(=O)(=O)c1ccc(Cl)cc1)N1CCOCC1`, for which the inhibition is -0.17%. To `O=C(CN1CCN(c2ccc(O)cc2)CC1)Nc1cc(S(=O)(=O)N2CCOCC2)ccc1Cl` belongs 18.9%; to `CCOC(=O)c1c(NC(=O)CSc2nnc(CNc3ccc(C)cc3C)o2)sc(C)c1C`, -0.54%. Then `COc1ccc(NC(=O)c2oc3ccc(S(=O)(=O)N4CCOCC4)cc3c2C)cc1`, with -0.4%; and `CCc1cccc(C)c1NC(=S)N(CCCN1CCN(C)CC1)Cc1cccs1`, with -3.86%; and `Nc1ccc(S(=O)(=O)Nc2nccc(/C=C/c3ccc(Br)s3)n2)cc1`, with 0.68%. Then `O=C1c2ccccc2C(O)N1Cc1ccccc1` (stereo unspecified), with -4.18%.

For the molecule `CC(=O)c1c(Nc2ccccc2)sc(C(=O)c2ccccc2)c1C`, the inhibition is 0.53%. To `O=S(=O)(c1ccc(Cl)cc1)N1CCCN(c2ccc(C(F)(F)F)cn2)CC1` belongs 2.55%.

In the case of `Cc1ccc(N(C(=O)C(F)(F)F)C(C(=O)NC2CCCCC2)c2ccncc2)cc1C` (stereo unspecified), the inhibition was 4.58%. To `COC(=O)[C@@H]1C[C@@]2(O)[C@H](O)[C@H](O)[C@H](O)C[C@H]2N1Cc1ccc(C(C)(C)C)cc1` belongs -5.29%. To `CN(c1ccccc1)S(=O)(=O)c1ccc(Cl)c(C(=O)OCC(=O)N2CCOCC2)c1` belongs -1.49%; to `C/C(CC(=O)Nc1ccc(C)cc1C)=N\NC(=O)C(C)C`, -1.71%; to `COC(=O)c1sc2[nH]c(=S)n(N)c(=O)c2c1C`, -5.75%. To `COc1cc(C(=S)N2CCOCC2)ccc1O` belongs -0.65%.

`Cn1c(S(=O)(=O)O)nc2ccccc21`: the inhibition was 3.14%. Consider `COc1ccc(OCC(O)CNCCNc2nccc(C(F)(F)F)n2)cc1` (stereo unspecified), for which the inhibition was -1.2%. Then `COC(=O)Nc1ncc(CN2CCCCC2)s1`, with 1.52%. To `Oc1c(Cl)cc(Cl)c(Cl)c1Cc1c(O)c(Cl)cc(Cl)c1Cl` belongs 46.2% (active); to `CC(NC(=S)NNS(=O)(=O)c1ccc(C(C)(C)C)cc1)c1ccccc1` (stereo unspecified), 96.5% (active). Then `COC(=O)c1ccc(CSc2nc3ccccc3c(=O)n2-c2cccc(OC)c2)o1`, with 2.4%.

In the case of `CCc1nnc(NC(=O)Cc2cccs2)s1`, the inhibition was 28.2%. As to `CCc1ccc(N(CC(=O)Nc2sc3c(c2C(=O)OC)CCCC3)S(C)(=O)=O)cc1`, the inhibition was 1.86%. To `Cc1c(Cl)cccc1NC(=O)CC1SC(=NCC2CCCO2)NC1=O` (stereo unspecified) belongs 1.68%; to `CC(C)NC(=S)NN=C1CCCCCCCCCCC1`, -4.16%.

As for `O=[N+]([O-])c1cccc(-c2nnc3c4ccccc4c4ccccc4n23)c1`, the inhibition was 13.6%. Then `Cc1ccc(OS(=O)(=O)c2ccc(-c3csc(C)n3)s2)c(C)c1`, with -1.07%.

Take `CCOc1ccccc1/C=N/NC(=O)CNC(=O)COc1ccccc1`: the inhibition is 0.46%.

On to `COc1ccc(-n2c(C)cc(C(=O)CN3C(=O)NC4(CCc5ccccc54)C3=O)c2C)cc1` (stereo unspecified), for which the inhibition is -11%. To `CC1(C)CC(N(Cc2ccccc2)C(=O)Cc2ccccc2)CCO1` (stereo unspecified) belongs 1.78%; to `CCOC(=O)C1=NN(c2ccc(Cl)cc2)/C(=C/C2=NCCc3cc(OC)c(OC)cc32)S1`, 2.69%.

Turning to `FC(F)(F)c1nnc2ccc(N3CCN(c4ccccc4)CC3)nn12`, the inhibition was 0.95%. To `O=C1c2cccc(OCC(=O)N3N=C(c4cccs4)CC3c3ccc(F)cc3)c2CCN1Cc1ccccc1` (stereo unspecified) belongs 11.7%; to `Cc1ccc(OCc2n[nH]c(=S)n2-c2ccc(C)cc2)cc1`, 0.42%; to `Nc1ccc2nc3c(=O)[nH]c(=S)[nH]c3nc2c1`, 55.7% (active). Turning to `Cc1ccc(Nc2nc(N)nc(CSc3nnc(C)s3)n2)cc1`, the inhibition is 3.78%. Then `COCCn1c(C)cc(C(=O)CSc2nc3ccccc3c(=O)n2C(C)COC)c1C` (stereo unspecified), with -1.77%; and `CCOC(=O)c1c(N)sc2c1CCCC2=O`, with -0.22%.
